Measured values published in PubChem BioAssay AID651812 (National Center for Advancing Translational Sciences (NCATS), 2012).
Out of some 2,100 compounds screened, about 650 (31%) were called active. Roughly 16% stayed inconclusive and do not appear here. Calls come from the whole dose curve; as a rule, active = well fitted inhibition curve with a large enough effect; inconclusive = small, poorly fitted or top-dose-only effect; inactive = flat fitted curve, though single readings scatter. The list shows a part of the results.

assay: qHTS for inhibitors of Vif-A3G interactions: Cherry picks; details: HeLa A3G-eYFP + Vif (tagged APOBEC3G with the HIV-1 protein that degrades it), 24 h; Potency: eYFP fluorescence increase; series mostly up to 36.9 µM; activity, negative = fluorescence increase: at the top concentration; note: nearly all actives have a fitted effect of over 80% in size; for activity, negative = fluorescence increase: % of control where 0% means no effect
Outline: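 HeLa cells stably expressing A3G-eYFP and Vif, cultured overnight then exposed to compounds at several concentrations for 24 hours at 37 C, 5% CO2; cellular yellow fluorescence (488 nm ex, 500-530 nm em) imaged on Acumen, MG132 positive control.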
Potency is the fitted concentration of half-maximal effect.

SMILES | activity, negative = fluorescence increase | Potency
CCOC(=O)c1cccc(NC(=O)N2CC=C(c3c[nH]c4ccccc34)CC2)c1 | 3.24% [at 46.1 µM] (inactive) | –
CC(=O)Nc1cccc(-c2ccnc3c2CC(C(=O)Nc2ccc4c(c2)OCO4)O3)c1 (stereo not given) | -7.38% (inactive) | –
O=[N+]([O-])c1ccc(/C=C/C2=NN(c3ccccc3)C(c3ccco3)C2)o1 (stereo not given) | – | 3.66 µM (active)
COc1ccc(S(=O)(=O)N2N=C(C)Oc3ccccc3C2=O)cc1 | -6.59% (inactive) | –
COc1cc(C(=O)Nc2ccc3ccccc3c2)cc(OC)c1OC | -7.49% (inactive) | –
CCc1ccc(NC(=O)c2sc3nc(C)c(C(=O)Nc4ccc(C)cc4C)c(-c4ccco4)c3c2N)cc1 | – | 23.1 µM (active)
CCOC(=O)c1[nH]c(C)c(C(=O)Nc2cc(OC)ccc2OC)c1C | -9.64% (inactive) | –
C=C(C)CNC(=S)NNC(=O)c1ccco1 | -0.874% (inactive) | –
CC(=O)N/N=C/c1cc(C(C)C)cc(/C=N/NC(C)=O)c1O | – | 23.1 µM (active)
C[n+]1ccc(/C=C/c2cc[n+](C)c3ccccc23)c2ccccc21 | -3.5% [at 46.1 µM] (inactive) | –
Cc1noc(C)c1COc1ccc(C(=O)NNC(=O)c2ccccc2F)cc1 | -3.72% (inactive) | –
Cc1cc(NC(=O)COC(=O)c2ccc(S(=O)(=O)N3CCCc4ccccc43)cc2)no1 | -5.52% (inactive) | –
Cc1c(=O)n(OCc2ccc(Cl)cc2)c2ccccc2[n+]1[O-] | -13.2% (inactive) | –
CC(=O)Nc1cccc(-c2cc(NC=O)c3ncc(-c4ccc(F)c(Cl)c4)n3c2)c1 | -14.5% (inactive) | –
COc1ccc2c(c1)c(C(=O)N/N=C/c1ccc(Cl)cc1)c(C)n2C | -0.209% (inactive) | –
COc1cc(/C=N/NC(=O)c2[nH]nc3c2CCc2ccccc2-3)ccc1O | -2.56% (inactive) | –
O=C(NCc1cccnc1)c1ccc([N+](=O)[O-])o1 | -7.07% (inactive) | –
COc1cc(CNCCSc2nnnn2C)ccc1OCc1c(F)cccc1Cl | -0.389% [at 46.1 µM] (inactive) | –
O=[N+]([O-])c1ccc(C2=NN(c3ccccc3)C(c3ccco3)C2)cc1 (stereo not given) | – | 1.25 µM (active)
NC(=O)C1CCN(c2nc3ccccc3nc2NS(=O)(=O)c2ccc(Br)cc2)CC1 | 3.49% [at 46.1 µM] (inactive) | –
Cc1ccc(NC(=S)NC(=O)c2ccc(F)cc2)cc1S(=O)(=O)Nc1cccc(Cl)c1 | 3.25% [at 46.1 µM] (inactive) | –
COc1ccc(N2C(=O)NC3CC2(C)Oc2ccccc23)cc1OC (stereo not given) | -7.13% (inactive) | –

SMILES | activity, negative = fluorescence increase | Potency
COC(=O)c1c(N2C(=O)[C@H]3[C@@H](C2=O)[C@]2(C(=O)Nc4c(C)cccc42)N2CCC[C@@H]32)sc(C)c1C | -0.0305% (inactive) | –
CCC(=C/c1sc2ccc3ccccc3c2[n+]1C)/C=C1\Sc2ccc3ccccc3c2N1C | -6.59% [at 46.1 µM] (inactive) | –
COc1ccccc1N(C)S(=O)(=O)c1ccc(C(=O)OCC(=O)N2CCC2)cc1 | -5.51% (inactive) | –
COc1ccc(C(=O)Nc2sc3c(c2C#N)CCN(C(C)=O)C3)cc1 | -8.58% (inactive) | –
COc1nc(-c2ccccc2)cc(-c2ccc3c(c2)OCO3)c1C#N | -8.86% (inactive) | –
CC(=O)c1cccc(-c2ccnc3c2CC(C(=O)NCc2ccco2)O3)c1 (stereo not given) | -11.6% (inactive) | –
CN(C)c1ccc(/C=C/c2ccnc3ccccc23)c(N)c1 | – | 18.4 µM (active)
Cn1c(=O)c(N)c2c3c(c(Br)ccc31)C(=O)c1ccccc1-2 | – | 2.91 µM (active)
Cc1ccc(NC(=O)c2ccc(NCC3CCCO3)c([N+](=O)[O-])c2)cc1Cl (stereo not given) | – | 16.4 µM (active)
Cc1ccccc1NC(=O)CSc1nc2cc3c(cc2cc1C)CCC3 | -2.42% (inactive) | –
COc1cc(/C=C2\SC(=Nc3ccccc3)NC2=O)cc(Cl)c1O | – | 20.6 µM (active)
O=C(NC12CC3CC(CC(C3)C1)C2)c1ccc([N+](=O)[O-])o1 | -1.29% (inactive) | –
CCOc1cc(/C=C(\C#N)c2nc(-c3cccs3)c(NC(C)=O)s2)ccc1O | – | 23.1 µM (active)
Cc1cc(OCC(=O)Nc2nnc(C3CC3)s2)ccc1Cl | 1.84% (inactive) | –
COc1ccc(S(=O)(=O)N2c3ccccc3OCC2CC(=O)O)cc1 (stereo not given) | -10.8% (inactive) | –
Cc1cccc2cc3c(N)c(C(=O)N4CCCc5ccccc54)sc3nc12 | – | 14.6 µM (active)
COc1ccc(C(=O)c2sc3nc(-c4ccc(C)cc4)cc(C(F)(F)F)c3c2N)cc1 | – | 2.06 µM (active)
COc1cc(/C=C2/SC(=S)N(CCC(=O)Nc3ccccc3)C2=O)cc(OC)c1OC | – | 18.4 µM (active)
CC1(C(=O)NCc2ccco2)Cc2c(-c3ccc(C(N)=O)cc3)ccnc2O1 (stereo not given) | -4.41% (inactive) | –
COc1cc(C2Nc3ccc4ncccc4c3C3=C2C(=O)CCC3)cc(OC)c1O (stereo not given) | 3% (inactive) | –
Oc1ccccc1-c1nc(NCc2ccccc2)c2ccccc2n1 | – | 20.6 µM (active)
O=C1/C(=C/c2ccccc2)CN(C(=O)CCN2CCOCC2)C/C1=C\c1ccccc1 | -8.81% (inactive) | –

SMILES | activity, negative = fluorescence increase | Potency
Cc1cc(C)cc(NC2=NC3(CCCCC3)N=C(N)N2)c1 | -11.4% (inactive) | –
COc1ccc2nc(SCC(=O)Nc3ccc4sc(C)nc4c3)c(C#N)cc2c1 | – | 20.6 µM (active)
Cc1ccc(N/C(N)=N/c2nc(CSc3nnc(C)s3)cc(=O)[nH]2)c(C)c1 | -3.92% (inactive) | –
Cc1cc(C)cc(NC(=O)Cn2cc(C(=O)C3CCCCC3)c3ccccc32)c1 | – | 20.6 µM (active)
CN(Cc1cnn(Cc2ccccc2)c1)C(=O)c1cccc(S(=O)(=O)N2CCOCC2)c1 | -3.86% (inactive) | –
O=c1[nH]c2ccccc2nc1/C=C/c1ccc(F)cc1 | – | 14 µM (active)
CN(C)c1ccc(/C=C/c2nccc3ccccc23)cc1 | – | 23.1 µM (active)
COc1ccc(S(=O)(=O)NCc2ccccn2)cc1NC(=O)c1ccccc1 | -3.5% (inactive) | –
C[n+]1ccc(/C=C/c2c[nH]c3ccccc23)cc1 | – | 11.6 µM (active)
Fc1ccc(CNc2nc3ccccc3n3nnnc23)cc1 | – | 16.4 µM (active)
CC(=O)Nc1sc2c(c1-c1nc3ccccc3s1)CCN(C(C)C)C2 | – | 18.4 µM (active)
COc1ccc(/C=C/C(=O)c2ccc([N+](=O)[O-])o2)cc1 | -6.52% (inactive) | –
Cc1ccc2[nH]c3c(c2c1)CN(C(=O)CN1CC(C)OC(C)C1)CC3 (stereo not given) | -22.7% (inactive) | –
CCOc1ccccc1C(=O)Nc1c(C(=O)Nc2ccc(F)cc2)oc2ccccc12 | -0.823% [at 46.1 µM] (inactive) | –
COCc1ccc(O)c2ncccc12 | 0.129% (inactive) | –
Cc1cccc(CS(=O)(=O)c2ncc(Cl)c(C(=O)Nc3c(C)cccc3C)n2)c1 | 1.87% (inactive) | –
Cc1ccc2c(/C=C/c3c[nH]c4ccccc34)ccnc2c1C | – | 3.26 µM (active)
COc1ccc(N2C(=O)CC(Sc3nc(C)c4c(n3)CCCC4)C2=O)cc1 (stereo not given) | -0.198% (inactive) | –
O=C(N/N=C/c1cccs1)c1n[nH]c2c1CCC2 | 0.292% (inactive) | –
CN1C(=O)N(C)c2ccc(C=O)c3cccc1c23 | 0.629% [at 46.1 µM] (inactive) | –
Cc1ccc(CNC(=O)c2cccc3c2C(=O)c2ccc(N4CCCCC4)cc2S3(=O)=O)cc1 | – | 20.6 µM (active)
